# High-throughput results (PubChem BioAssay)
# FLuc counter: inhibits or activates purified firefly luciferase, miR-21 counter-screen. P08659. AID 588342. 6.9% of 360,000 active. purified FLuc, Km substrates, luminescence inhibition. Potency, µM (series often up to 57.5 µM), without a hit: at the top dose activity change, negative = inhibition, actives largely listed as inhibitors;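 also: plate controls were vehicle for no effect and reference inhibitor for full effect; nearly all actives have a fitted effect of over 55% in size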
# Target sequence (P08659 whole entry, looked up): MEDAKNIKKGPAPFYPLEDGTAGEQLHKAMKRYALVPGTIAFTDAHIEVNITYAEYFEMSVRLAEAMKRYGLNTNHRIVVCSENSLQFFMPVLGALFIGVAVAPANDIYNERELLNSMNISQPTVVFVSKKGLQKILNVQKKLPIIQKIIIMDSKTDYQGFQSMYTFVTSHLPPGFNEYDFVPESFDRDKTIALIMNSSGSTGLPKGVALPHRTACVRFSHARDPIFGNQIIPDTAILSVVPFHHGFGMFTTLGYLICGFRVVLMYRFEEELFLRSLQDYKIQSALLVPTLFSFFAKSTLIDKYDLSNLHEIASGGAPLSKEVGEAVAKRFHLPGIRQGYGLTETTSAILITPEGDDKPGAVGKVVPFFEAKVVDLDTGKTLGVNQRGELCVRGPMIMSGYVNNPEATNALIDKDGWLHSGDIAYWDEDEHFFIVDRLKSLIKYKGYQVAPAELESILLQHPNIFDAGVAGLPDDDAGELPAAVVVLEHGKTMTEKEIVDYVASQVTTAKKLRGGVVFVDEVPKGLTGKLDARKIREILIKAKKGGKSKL
#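 Purified P. pyralis luciferase, 10 nM final, with Km-level 10 uM D-luciferin and 10 uM ATP in 50 mM Tris acetate pH 7.5, 10 mM Mg acetate, 0.01% Tween-20, 0.05% BSA; 6-point qHTS titration about 60 µM downward; luminescence read.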
# uPA generation: cell surface uPA generation inhibition; cell surface uPA generation assay, qHTS; Potency, µM (top dose mostly 38.3 µM), without a hit: at the highest dose activity change, negative = inhibition, usual class: inhibitors; 0.31% of 330,000 active; active = well fitted inhibition curve with a large enough effect; inconclusive = small, poorly fitted or top-dose-only effect; inactive = no such curve, though single readings can be large or run the other way; tested in mouse RAW 264.7 cells; also: % is scaled to controls: 0 for no effect and ±100 for the full control effect; nearly all actives have a fitted effect of over 55% in size
# ELG1 genotox: inducers of genotoxicity in HEK293T ELG1-luciferase cells | AID 504466 | 1.3% of 330,000 active | HEK293T ELG1-luciferase reporter, luminescence, 16 h | Potency, µM (titrated, usually from 46 µM), for the others: at the highest dose activity change, positive = activation, actives largely listed as activators; also: % of control where 0% means no effect; nearly all actives have a fitted effect of over 60% in size
#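 HEK293T cells expressing luciferase-tagged ELG1 were treated with compound or DMSO for 16 hr at 37°C. Luciferase activity was then read after 30 min with ONE-Glo at room temperature; rising signal flags genetic stress.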
# Rab9 prom act: activators of Rab9 promoter; Huh7 Rab9 promoter-luciferase reporter, luminescence, 24 h; Potency, µM (series often up to 9.22 µM), for the others: at the top dose activation, negative = inhibition, hits mostly activators; 2.8% of 320,000 active; also: % of control where 0% means no effect; nearly all actives have a fitted effect of over 60% in size
#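 Using Huh7 cells stably transfected with Rab9 promoter–luciferase, compounds were incubated 24 h at 37 °C, 5% CO2; luciferase luminescence was read 10 min after reagent addition.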
# SMN2 splice enh: enhancers of SMN2 splice variant expression; HEK293 SMN2-luciferase splicing reporter, luminescence, 30-36 h; Potency, µM (doses to about 46.1 µM), for inactives: top-dose activity change, positive = activation, usual class: activators; 2.8% of 210,000 active; also: % of control where 0% means no effect; nearly all actives have a fitted effect of over 55% in size
#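 HEK293 cells carry an SMN2 minigene-luciferase reporter in which exon 7 inclusion puts luciferase in frame. Cells were seeded at 2000 cells/well, attached for 10-12 hours, then exposed to compounds for 30-36 hours at 37C before ONE-Glo luminescence.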
# NPC1 prom act: activators of NPC1 promoter | Potency, µM (titrated, usually from 9.22 µM), without a hit: top-dose activation, usual class: activators | AID 485313 | 2.4% of 320,000 active | Huh7 NPC1 promoter luciferase reporter, 24 h; also: % of control where 0% means no effect; nearly all actives have a fitted effect of over 60% in size
#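 Luciferase expression driven by the NPC1 promoter was measured in stably transfected Huh7 cells after a 24 h compound incubation, using a luciferase reagent and a luminescence read.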
# * = called active by the depositor; ? = inconclusive; nt = not tested or not shown; [ ] = remark or other dose. Hits are enriched below; roughly 7.3% of the tested compounds scored in any of these assays. Unless noted, calls follow the shape of the dose curve; as a rule, active = well fitted curve in the direction sought with a large enough effect; inconclusive = small, poorly fitted or top-dose-only effect, or another doubt; inactive = no such curve, though single readings can be large; an effect the other way counts as inactive or inconclusive. Potency is read from the fitted curve at half-maximal effect.
SMILES,FLuc counter,uPA generation,ELG1 genotox,Rab9 prom act,SMN2 splice enh,NPC1 prom act
COc1cc(OC)cc(C(=O)Nc2ccc(-c3nc4ccccc4o3)cc2)c1,-10%,3%,-5%,-2%,-13%,-3%
O=C(Nc1ccc(N2CCOCC2)cc1)c1ccc(Br)o1,4.3µM*,-11%,?,0.28µM*,nt,0.45µM*
O=C(Nc1nc(COc2ccccc2)cs1)C1CCC1,12µM*,-5%,?,?,13%,?
COc1ccc(CNS(=O)(=O)c2cc3c(cc2C)n(C)c(=O)c(=O)n3C)cc1,-1%,nt,nt,nt,nt,nt
COc1cc(/C=C(\C#N)C(=O)Nc2ccccc2C(=O)O)cc(Cl)c1OC,27µM*,1%,0%,-1%,2%,-9%
O=C(Nc1nc2ccc(F)cc2s1)C1=COCCO1,0.43µM*,-6%,?,0.28µM*,nt,0.71µM*
Cc1cc(Br)ccc1NC(=O)CCS(=O)(=O)c1cccc2nsnc12,-10%,nt,nt,nt,0%,nt
COc1cc(CCN2C(=O)c3cccc4cccc(c34)C2=O)c(S(=O)(=O)NCCCO)cc1OC,21µM*,-3%,1%,3%,-17%,-1%
CCCOc1cccc(C(=O)N(Cc2cc(OC)c(OC)c(OC)c2)C2CCS(=O)(=O)C2)c1 (centres undefined),-5%,nt,nt,nt,-4%,nt
COc1cc2ccccc2cc1C(=O)NC1CCCCC1,12µM*,-13%,13%,?,nt,27%
[O-]/[N+](=C/c1ccc(F)cc1)c1ccc(Cl)cc1,4.8µM*,0%,16µM*,18%,11%,?
O=C(Nc1ccc2oc(-c3ccccc3F)nc2c1)c1ccc2c(c1)OCCO2,6.7µM*,4%,-16%,21%,-39%,14%
CCOC(=O)Nc1cccc(C(=O)O)c1,-19%,-1%,7%,?,13µM*,?
CC(=O)Nc1cccc(N(C)S(C)(=O)=O)c1,-3%,7%,0%,-4%,8%,-1%
CC(=O)Nc1cccc(-c2nnc(-c3ccccc3)o2)c1,12µM*,-5%,8.2µM*,3.5µM*,13µM*,3.5µM*
CC(=O)Nc1ccc(S(=O)(=O)NCC2CCC(C(=O)NCCc3ccc(C)cc3)CC2)cc1 (centres undefined),-4%,nt,nt,nt,nt,nt
O=C(O)/C=C(/C(=O)O)[C@]12CCN3CC4=CCO[C@@H]5CC(=O)N[C@@H]1C5[C@H]4C[C@H]32 (some centres undefined),nt,nt,nt,nt,-3%[9.22 µM],nt
COc1ccc(N/N=C(/N=Nc2nc(C)cc(=O)[nH]2)c2ccccc2)cc1,4.3µM*,-13%,2.6µM*,-9%,-62%,?
CCOC(=O)Cc1csc(NC(=O)c2ccco2)n1,?,-7%,16µM*,?,7.9µM*,?
Cc1cccc(C(=O)N2CCc3cc(CNS(=O)(=O)c4ccc(F)c(Cl)c4)ccc32)c1,-1%,nt,nt,nt,nt,nt
CC(C)(C)OC(=O)C[C@@H]1C/C=C\C[C@H](CC(=O)N(CCO)Cc2ccccc2)C(=O)N2CCC[C@H]2COC1=O,nt,5%,-6%,nt,nt,nt
COc1cc(OC)c(NC(=O)NCc2cccn2Cc2ccccc2)cc1Cl,6%,nt,nt,nt,nt,nt
CCN(CC)c1ccc(/C=N/N2CCN(Cc3ccccc3)CC2)c(O)c1,3%,7%,-5%,-6%,-6%[1.84 µM],-3%
O=C(/C=C/c1ccccc1)Nc1cccc(C(=O)NC2CC2)c1,nt,13µM*,nt,nt,nt,nt
CC(=O)c1ccc(N2CCN(S(=O)(=O)c3c(C)[nH]c(C)c3C(=O)N3CCCCC3)CC2)cc1,-5%,-4%,0%[9.26 µM],-3%,nt,3%
N#C/C(=N\Nc1ccc(S(=O)(=O)N2CCCCCC2)cc1)C(N)=S,?,0%,-17%,0%,-23%,-2%
CC1CC(C)CN(c2ncnc3c2cnn3C)C1 (centres undefined),2%,-9%,4%,-5%,-39%,-2%
Cc1ccc(Nc2nc(CSc3nnc(-c4ccccc4C)n3C)cs2)cc1,1.9µM*,-1%,3%,?,nt,?
O=C(N/N=C/C1CC=CCC1)c1ccc(Cl)cc1O (centres undefined),19µM*,4%,2%,3%,26%,2%
CN(C)c1ccc(/C=N/NC(=O)c2cnc3ccccc3c2)cc1,?,6%,8%,2%,nt,12%
